TROY NFkB inh: inhibitors of TROY-driven NF-kB signaling, primary screen, Q293 LMP1-TROYcd cells, NF-kB luciferase, uHTS; Q293 LMP1-TROYcd NF-kB luciferase reporter, 4 h; inhibition, % at 10 µM; 360,000 tested, 0.98% active; AID 1347056, 2019;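 active = compounds whose plate-normalised and pattern-corrected inhibition of the luciferase reporter signal at the single screening dose is 50% or more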
HIF-2a inh: HIF-2a reporter inhibitors, primary screen, luminescence, 786-0 RCC cells; 786-0 RCC cells HIF-2a reporter, luciferase luminescence, overnight; inhibition, % at 18.8 µM; 360,000 tested, 0.72% active; AID 624352, 2012;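 active = inhibition of the luminescence signal of 40% or more relative to plate controls, in a single-dose primary screen at 18.75 µM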
KKLEB tox: cytotoxicity in KKLEB CF airway cells, primary screen, cytotoxicity control for CF NF-kB inhibitor project, cell-based, uHTS, fluorescence assay plates; KKLEB CF airway cells viability, ATPlite luminescence, overnight; hits give low values; cells stimulated with P. aeruginosa culture filtrate; activity change (cytotoxicity), % at 5 µM; 360,000 tested, 0.36% active;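 active = corrected activity change at or below -50% at 5 µM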
TWEAK-Fn14 inh: inhibitors of TWEAK-Fn14 signaling, primary screen, luciferase reporter cells, uHTS. 360,000 tested, 2% active. TWEAK-stimulated Fn14 reporter cells, luciferase luminescence, 8 h. inhibition, % at 10 µM. AID 1159606, 2016; in the data active = inhibition above about 50%
CF NFkB inh: inhibitors of PAF-induced NF-kB signaling, primary screen, cell-based, GFP fluorescence, uHTS; KKLEB NF-kB-GFP reporter, GFP fluorescence overnight; inhibition, % at 5 µM; 360,000 tested, 0.86% active; AID 588850, 2011;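 active = at least 50% inhibition at 5 µM, scaled per plate between neutral and stimulator controls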;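 also: PAF is a Pseudomonas aeruginosa culture filtrate used as stimulus; plate controls were PAF-stimulated DMSO wells for no effect and unstimulated DMSO wells for full effect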
Peg3 prom inh-1: Peg3 promoter-driven luciferase inhibitors, primary screen, cell-based, HeLa, luciferase luminescence. inhibition, % at 20 µM. HeLa PEG-Prom luciferase reporter, overnight. 360,000 tested, 1.7% active;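 active = inhibition of at least 50% at 20 µM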
Peg3 prom inh-2: Peg3 promoter reporter inhibitors, retest, confirmation, cell-based, HeLa, luciferase reporter, single concentration | shares compounds with Peg3 prom inh-1 | HeLa PEG-Prom luciferase reporter, luminescence, overnight | inhibition, % at 20 µM | 1,300 tested, 84% active;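 active = at 20 µM dose, 40% or more inhibition averaged across four replicates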
Numbers without * were called inactive. Hits are enriched below; roughly 4% of the tested compounds scored in any of these assays.

What do the screens show for `Cc1ccc2oc(/N=C(\N)NC(=O)C(C)(C)C)nc2c1`?
TROY NFkB inh: 92.1*; HIF-2a inh: 81.0*; KKLEB tox: -61.4*; TWEAK-Fn14 inh: 103.5*; CF NFkB inh: -20.1; Peg3 prom inh-1: 81.8*; Peg3 prom inh-2: 85.0*

Results for O=C(Nc1ccc(Cl)cn1)c1cc2ccccc2o1 ?
TROY NFkB inh: 10.2; HIF-2a inh: -51.5; KKLEB tox: -3.4; TWEAK-Fn14 inh: 45.8; CF NFkB inh: 0.0; Peg3 prom inh-1: -144.4

What do the screens show for `COc1cc(/C=C2\SC(=Nc3ccccc3OC)NC2=O)ccc1O`?
TROY NFkB inh: 24.5; HIF-2a inh: 16.4; KKLEB tox: -31.1; TWEAK-Fn14 inh: 40.2; CF NFkB inh: 51.1*; Peg3 prom inh-1: 64.3*; Peg3 prom inh-2: 67.9*

How did O=C(Cc1csc(Nc2nc(=S)[nH]c3ccccc23)n1)NCc1ccccc1Cl do in these assays?
TROY NFkB inh: 5.4; HIF-2a inh: -3.4; KKLEB tox: -14.5; TWEAK-Fn14 inh: -31.8; CF NFkB inh: 14.9; Peg3 prom inh-1: 50.9*; Peg3 prom inh-2: 44.4*

What do the screens show for `CC(C)COc1ccc(C(=O)Nc2ccc(NC(=O)c3ccco3)cc2)cc1`?
TROY NFkB inh: -42.5; HIF-2a inh: -3.9; KKLEB tox: 6.1; TWEAK-Fn14 inh: 0.8; CF NFkB inh: -10.4; Peg3 prom inh-1: 77.3*; Peg3 prom inh-2: 38.2

What do the screens show for `OCC(O)C(O)C(O)C(O)C1NCCS1` (configuration not stated)?
TROY NFkB inh: 5.8; HIF-2a inh: 2.8; KKLEB tox: -0.8; TWEAK-Fn14 inh: -26.9; CF NFkB inh: -9.6; Peg3 prom inh-1: -0.6

How did O=C1CCCC(=O)N1c1ccc(O)cc1 do in these assays?
TROY NFkB inh: 17.9; HIF-2a inh: -1.2; KKLEB tox: -9.2; TWEAK-Fn14 inh: -10.3; CF NFkB inh: -4.3; Peg3 prom inh-1: -3.9

How did O=C(COc1ccc(Cl)cc1Cl)Nc1ccccn1 do in these assays?
TROY NFkB inh: 88.8*; HIF-2a inh: 80.5*; KKLEB tox: -92.4*; TWEAK-Fn14 inh: 107.8*; CF NFkB inh: -2.7; Peg3 prom inh-1: 92.0*; Peg3 prom inh-2: 87.3*

How did CC(C)(C)OC(=O)N[C@@H](Cc1ccccc1)c1nnc(SCC(N)=O)o1 do in these assays?
TROY NFkB inh: -6.8; HIF-2a inh: 8.6; KKLEB tox: 15.1; TWEAK-Fn14 inh: 10.5; CF NFkB inh: -6.3; Peg3 prom inh-1: 6.2

What do the screens show for `O=C(NCCc1ccccc1)c1ccc2c(c1)OCO2`?
TROY NFkB inh: 70.1*; HIF-2a inh: 54.4*; KKLEB tox: -4.7; TWEAK-Fn14 inh: 93.5*; CF NFkB inh: 10.9; Peg3 prom inh-1: 57.8*; Peg3 prom inh-2: 51.8*

What do the screens show for `O=C(N/N=C(\c1ccccc1)c1cccnc1)c1ccc(O)cc1`?
TROY NFkB inh: -11.3; HIF-2a inh: -3.6; KKLEB tox: 11.9; TWEAK-Fn14 inh: -7.3; CF NFkB inh: -10.1; Peg3 prom inh-1: 14.9

How did COc1ccc(CNC(=O)N2CCN(S(=O)(=O)c3ccc(C)cc3C)CC2)cc1 do in these assays?
TROY NFkB inh: -13.4; HIF-2a inh: 10.1; KKLEB tox: 10.7; TWEAK-Fn14 inh: -12.7; CF NFkB inh: -16.2; Peg3 prom inh-1: 22.4

What do the screens show for `CCc1ccc(O)c(CNCCNCc2cc(CC)ccc2O)c1`?
TROY NFkB inh: 5.2; HIF-2a inh: 27.8; KKLEB tox: -27.4; TWEAK-Fn14 inh: 14.2; CF NFkB inh: -3.4; Peg3 prom inh-1: 90.5*; Peg3 prom inh-2: 92.0*

How did COC(=O)CCC(=O)NC(=S)Nc1sc(C)c(C)c1C(N)=O do in these assays?
TROY NFkB inh: 10.8; HIF-2a inh: 4.2; KKLEB tox: -35.1; TWEAK-Fn14 inh: -15.9; CF NFkB inh: 43.4; Peg3 prom inh-1: 6.2

What do the screens show for `Cc1ccc(Cl)cc1N1CCN(Cc2nnnn2C2CCCCC2)CC1`?
TROY NFkB inh: 2.3; HIF-2a inh: 24.9; KKLEB tox: 0.4; TWEAK-Fn14 inh: -3.9; CF NFkB inh: 20.1; Peg3 prom inh-1: 21.8

Results for O=C1C(Cl)=C(Nc2ccccc2)C(=O)c2ccccc21 ?
TROY NFkB inh: 70.0*; HIF-2a inh: 97.1*; KKLEB tox: -82.6*; TWEAK-Fn14 inh: 43.5; CF NFkB inh: 92.6*; Peg3 prom inh-1: 102.5*; Peg3 prom inh-2: 98.5*

Results for CCc1cccc(CC)c1NC(=S)NCCc1c(C)[nH]c2ccc(C)cc12 ?
TROY NFkB inh: 6.2; HIF-2a inh: 1.5; KKLEB tox: 5.4; TWEAK-Fn14 inh: -36.2; CF NFkB inh: 12.8; Peg3 prom inh-1: 69.0*; Peg3 prom inh-2: 85.4*

How did Cc1cccc(C)c1-n1nnnc1C1(C)CCC(=O)N1CCc1ccccc1F (configuration not stated) do in these assays?
TROY NFkB inh: -2.9; HIF-2a inh: -5.5; TWEAK-Fn14 inh: 1.9

How did COc1ccc(S(=O)(=O)N2c3ccccc3OCC2c2ccccc2)cc1 (configuration not stated) do in these assays?
TROY NFkB inh: 40.9; HIF-2a inh: 29.4; KKLEB tox: -12.6; TWEAK-Fn14 inh: 79.2*; CF NFkB inh: 11.6; Peg3 prom inh-1: 50.1*; Peg3 prom inh-2: 45.7*

How did COc1ccc(-n2cc(CNC3CCN(C)CC3)c(-c3cccc(F)c3)n2)cc1 do in these assays?
TROY NFkB inh: -36.2; HIF-2a inh: -3.2; KKLEB tox: -6.9; TWEAK-Fn14 inh: -13.6; CF NFkB inh: 13.5; Peg3 prom inh-1: 52.3*; Peg3 prom inh-2: 60.3*

How did CCC(=O)Nc1ccc(SC#N)cc1C do in these assays?
TROY NFkB inh: 8.7; HIF-2a inh: 24.7; KKLEB tox: -1.3; TWEAK-Fn14 inh: 6.5; CF NFkB inh: -11.3; Peg3 prom inh-1: 7.4

What do the screens show for `O=C1NC(Cc2ccccc2)c2nc3cc(F)ccc3c(=O)n2-c2cc3ccccc3cc21` (configuration not stated)?
TROY NFkB inh: 32.3; HIF-2a inh: 24.4; KKLEB tox: -2.9; TWEAK-Fn14 inh: 40.3; CF NFkB inh: -8.7; Peg3 prom inh-1: 21.5

How did COC(=O)c1ccc(Nc2cc(C)nc3ccc(C)cc23)cc1 do in these assays?
TROY NFkB inh: -24.7; HIF-2a inh: 18.8; KKLEB tox: -7.3; TWEAK-Fn14 inh: -16.4; CF NFkB inh: -9.0; Peg3 prom inh-1: 55.5*; Peg3 prom inh-2: 89.4*

What do the screens show for `CN(Cc1ccccc1)C(=O)CCS(=O)(=O)c1cc2c(cc1Cl)NC(=O)CO2`?
TROY NFkB inh: 4.9; HIF-2a inh: 1.3; KKLEB tox: 16.2; TWEAK-Fn14 inh: -16.8; CF NFkB inh: -3.7; Peg3 prom inh-1: 5.3
